Legend:
Assay in all cases: DAPPL (digital affinity profiling via proximity ligation, sequencing); 10 mM Tris-HCl pH 7.5, 50 mM NaCl, 1 mM DTT, 4% glycerol, room temperature, 30 min; GST-TFs on glutathione beads, 16-mer random dsDNA library, 0.1% formaldehyde crosslink after washing; high values mean tight binding
FLI1 = target: T1, FLI1 (Homo sapiens, UniProt Q01543 1-452); details: protein: recombinant; tags: N-terminal GST; dsDNA, one strand shown
T1 sequence: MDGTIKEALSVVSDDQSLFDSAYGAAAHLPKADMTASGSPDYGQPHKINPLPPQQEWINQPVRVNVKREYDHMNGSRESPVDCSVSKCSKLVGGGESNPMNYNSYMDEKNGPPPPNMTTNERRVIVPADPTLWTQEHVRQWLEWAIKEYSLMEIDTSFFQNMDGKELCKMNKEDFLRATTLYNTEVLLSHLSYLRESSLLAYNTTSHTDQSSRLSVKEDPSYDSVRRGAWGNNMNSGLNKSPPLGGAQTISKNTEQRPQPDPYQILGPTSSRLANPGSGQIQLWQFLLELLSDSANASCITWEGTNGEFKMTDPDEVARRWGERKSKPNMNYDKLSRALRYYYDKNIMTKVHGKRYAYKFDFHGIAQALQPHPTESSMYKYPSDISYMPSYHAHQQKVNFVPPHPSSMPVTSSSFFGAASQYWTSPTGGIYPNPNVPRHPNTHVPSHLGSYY
How it was run: (§1)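 Pools were built from human transcription factors expressed in yeast as GST fusions, captured on glutathione beads and DNA-barcoded, along with a tag-only sample. Incubation with 200 nmole of a 16-mer random double-stranded DNA library lasted 30 min at room temperature in Tris/NaCl/DTT/glycerol buffer, and was followed by washing, 0.1% formaldehyde crosslinking, proximity ligation, PCR amplification and Illumina NextSeq500 sequencing. Binding signal is the quotient of each hexamer's read frequency for a factor and its frequency for the tag-only sample.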

ELK1 = target: T2, ELK1 (Homo sapiens, UniProt P19419 1-428); details: protein: recombinant; tags: N-terminal GST; dsDNA, one strand shown
T2 sequence: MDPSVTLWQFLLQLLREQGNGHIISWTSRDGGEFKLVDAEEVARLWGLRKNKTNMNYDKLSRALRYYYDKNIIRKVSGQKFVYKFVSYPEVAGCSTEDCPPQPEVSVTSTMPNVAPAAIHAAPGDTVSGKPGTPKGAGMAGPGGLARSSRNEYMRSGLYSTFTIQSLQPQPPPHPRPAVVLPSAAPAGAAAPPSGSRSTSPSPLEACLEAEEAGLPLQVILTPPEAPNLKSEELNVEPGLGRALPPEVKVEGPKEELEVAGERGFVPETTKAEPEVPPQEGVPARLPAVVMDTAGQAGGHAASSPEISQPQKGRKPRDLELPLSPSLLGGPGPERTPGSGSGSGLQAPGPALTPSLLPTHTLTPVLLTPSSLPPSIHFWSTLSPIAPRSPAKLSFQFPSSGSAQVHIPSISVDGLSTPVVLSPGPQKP
How it was run: as §1

GABPA = target: T3, GABPA (Homo sapiens, UniProt Q06546 1-454); details: protein: recombinant; tags: N-terminal GST; dsDNA, one strand shown
T3 sequence: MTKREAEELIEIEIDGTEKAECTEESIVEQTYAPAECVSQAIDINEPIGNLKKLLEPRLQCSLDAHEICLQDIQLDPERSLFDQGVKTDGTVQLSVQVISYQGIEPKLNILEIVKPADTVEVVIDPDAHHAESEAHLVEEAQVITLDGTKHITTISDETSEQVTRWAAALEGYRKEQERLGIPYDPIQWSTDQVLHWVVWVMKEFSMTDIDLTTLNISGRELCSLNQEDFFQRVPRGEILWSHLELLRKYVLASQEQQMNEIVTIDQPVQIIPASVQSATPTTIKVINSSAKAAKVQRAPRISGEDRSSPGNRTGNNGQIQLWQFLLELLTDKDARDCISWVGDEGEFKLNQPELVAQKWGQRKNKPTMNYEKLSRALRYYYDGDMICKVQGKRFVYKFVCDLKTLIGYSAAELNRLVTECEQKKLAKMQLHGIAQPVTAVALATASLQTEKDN
How it was run: as §1

ERG = target: T4, ERG (Homo sapiens, UniProt P11308 1-479); details: protein: recombinant; tags: N-terminal GST; dsDNA, one strand shown
T4 sequence: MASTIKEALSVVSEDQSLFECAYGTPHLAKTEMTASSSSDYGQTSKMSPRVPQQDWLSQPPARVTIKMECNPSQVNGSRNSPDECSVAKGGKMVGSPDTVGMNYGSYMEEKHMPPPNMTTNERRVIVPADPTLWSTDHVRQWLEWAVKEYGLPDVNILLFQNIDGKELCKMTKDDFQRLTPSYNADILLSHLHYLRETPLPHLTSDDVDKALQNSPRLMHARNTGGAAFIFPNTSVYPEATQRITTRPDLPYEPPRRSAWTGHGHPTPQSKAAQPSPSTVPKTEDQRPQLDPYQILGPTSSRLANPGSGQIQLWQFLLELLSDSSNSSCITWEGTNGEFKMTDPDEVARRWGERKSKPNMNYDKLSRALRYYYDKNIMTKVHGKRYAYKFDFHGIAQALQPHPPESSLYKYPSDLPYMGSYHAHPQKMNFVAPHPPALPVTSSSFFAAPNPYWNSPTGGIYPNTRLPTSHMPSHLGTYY
How it was run: as §1

ELF1 = ELF1 (Homo sapiens, UniProt P32519 1-619); details: protein: recombinant; tags: N-terminal GST; dsDNA, one strand shown
How it was run: as §1

EHF = target: T5, EHF (Homo sapiens, UniProt Q9NZC4 1-300); details: protein: recombinant; tags: N-terminal GST; dsDNA, one strand shown
T5 sequence: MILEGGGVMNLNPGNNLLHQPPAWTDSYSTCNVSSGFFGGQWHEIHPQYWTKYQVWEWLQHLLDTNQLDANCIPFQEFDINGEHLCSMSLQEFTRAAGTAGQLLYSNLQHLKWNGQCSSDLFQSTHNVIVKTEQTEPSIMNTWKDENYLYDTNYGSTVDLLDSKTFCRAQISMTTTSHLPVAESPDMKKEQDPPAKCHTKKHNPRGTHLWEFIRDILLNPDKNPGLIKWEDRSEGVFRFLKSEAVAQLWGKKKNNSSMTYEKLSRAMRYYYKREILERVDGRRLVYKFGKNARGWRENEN
How it was run: as §1

SPI1 = SPI1 (Homo sapiens, UniProt P17947 1-270); details: protein: recombinant; tags: N-terminal GST; dsDNA, one strand shown
How it was run: as §1

SPIB = SPIB (Homo sapiens, UniProt Q01892 1-262); details: protein: recombinant; tags: N-terminal GST; dsDNA, one strand shown
How it was run: as §1

ELK3 = target: T6, ELK3 (Homo sapiens, UniProt P41970 1-407); details: protein: recombinant; tags: N-terminal GST; dsDNA, one strand shown
T6 sequence: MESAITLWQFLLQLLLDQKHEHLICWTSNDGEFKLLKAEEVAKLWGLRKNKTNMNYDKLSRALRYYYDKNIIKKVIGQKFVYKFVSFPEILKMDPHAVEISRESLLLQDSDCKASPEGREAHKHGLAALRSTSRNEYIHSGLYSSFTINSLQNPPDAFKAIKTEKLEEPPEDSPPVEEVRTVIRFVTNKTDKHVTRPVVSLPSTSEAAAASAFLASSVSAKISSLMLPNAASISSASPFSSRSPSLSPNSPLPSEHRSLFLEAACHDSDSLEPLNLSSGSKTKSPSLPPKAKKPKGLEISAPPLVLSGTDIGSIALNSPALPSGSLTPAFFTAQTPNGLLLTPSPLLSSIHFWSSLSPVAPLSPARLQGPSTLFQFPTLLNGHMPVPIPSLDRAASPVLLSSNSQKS
How it was run: as §1

FEV = target: T7, FEV (Homo sapiens, UniProt Q99581 1-238); details: protein: recombinant; tags: N-terminal GST; dsDNA, one strand shown
T7 sequence: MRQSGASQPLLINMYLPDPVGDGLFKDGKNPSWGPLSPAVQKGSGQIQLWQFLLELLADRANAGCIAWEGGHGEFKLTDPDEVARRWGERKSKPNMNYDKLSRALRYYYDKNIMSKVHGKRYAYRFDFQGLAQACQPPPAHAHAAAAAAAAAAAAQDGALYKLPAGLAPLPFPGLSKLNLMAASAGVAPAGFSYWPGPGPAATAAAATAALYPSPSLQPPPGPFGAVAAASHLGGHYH
How it was run: as §1

ETV5 = ETV5 (Homo sapiens, UniProt P41161 1-510); details: protein: recombinant; tags: N-terminal GST; dsDNA, one strand shown
How it was run: as §1

HSF1 = HSF1 (Homo sapiens, UniProt Q00613 1-529); details: protein: recombinant; tags: N-terminal GST; chain copies: 3; dsDNA, one strand shown
How it was run: as §1

SPIC = target: T8, SPIC (Homo sapiens, UniProt Q8N5J4 1-248); details: protein: recombinant; tags: N-terminal GST; dsDNA, one strand shown
T8 sequence: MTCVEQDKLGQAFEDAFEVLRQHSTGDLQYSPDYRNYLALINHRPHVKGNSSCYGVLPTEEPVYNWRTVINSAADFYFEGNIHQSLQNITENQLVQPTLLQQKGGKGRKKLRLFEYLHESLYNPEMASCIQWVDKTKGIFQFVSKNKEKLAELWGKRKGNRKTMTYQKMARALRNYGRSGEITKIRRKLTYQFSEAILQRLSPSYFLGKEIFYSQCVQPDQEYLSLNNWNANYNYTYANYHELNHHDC
How it was run: as §1

ELF4 = ELF4 (Homo sapiens, UniProt Q99607 1-663); details: protein: recombinant; tags: N-terminal GST; dsDNA, one strand shown
How it was run: as §1

ELK4 = target: T9, ELK4 (Homo sapiens, UniProt P28324-2 1-405); details: protein: recombinant; tags: N-terminal GST; dsDNA, one strand shown
T9 sequence: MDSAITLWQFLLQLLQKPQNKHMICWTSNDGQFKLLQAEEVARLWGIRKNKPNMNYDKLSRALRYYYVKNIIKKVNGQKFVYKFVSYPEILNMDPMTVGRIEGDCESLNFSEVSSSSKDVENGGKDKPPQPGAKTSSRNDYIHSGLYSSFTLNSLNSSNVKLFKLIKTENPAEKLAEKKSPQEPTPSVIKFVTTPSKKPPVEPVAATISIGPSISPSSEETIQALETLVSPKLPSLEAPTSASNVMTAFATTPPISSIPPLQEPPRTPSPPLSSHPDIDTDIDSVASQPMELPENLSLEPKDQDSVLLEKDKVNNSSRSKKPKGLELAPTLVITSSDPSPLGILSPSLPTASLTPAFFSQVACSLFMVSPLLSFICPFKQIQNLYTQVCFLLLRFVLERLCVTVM
How it was run: as §1

ETV2 = target: T10, ETV2 (Homo sapiens, UniProt O00321 1-342); details: protein: recombinant; tags: N-terminal GST; dsDNA, one strand shown
T10 sequence: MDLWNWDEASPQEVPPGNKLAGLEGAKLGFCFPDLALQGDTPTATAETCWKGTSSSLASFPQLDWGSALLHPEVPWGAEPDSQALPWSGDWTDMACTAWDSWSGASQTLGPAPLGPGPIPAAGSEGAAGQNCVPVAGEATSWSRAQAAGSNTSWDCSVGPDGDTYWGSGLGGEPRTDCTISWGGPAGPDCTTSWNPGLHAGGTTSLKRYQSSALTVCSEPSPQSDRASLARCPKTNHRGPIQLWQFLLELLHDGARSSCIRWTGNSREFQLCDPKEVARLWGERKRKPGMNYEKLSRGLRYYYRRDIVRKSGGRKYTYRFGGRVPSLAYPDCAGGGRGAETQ
How it was run: as §1

ELF3 = target: T11, ELF3 (Homo sapiens, UniProt P78545 1-371); details: protein: recombinant; tags: N-terminal GST; dsDNA, one strand shown
T11 sequence: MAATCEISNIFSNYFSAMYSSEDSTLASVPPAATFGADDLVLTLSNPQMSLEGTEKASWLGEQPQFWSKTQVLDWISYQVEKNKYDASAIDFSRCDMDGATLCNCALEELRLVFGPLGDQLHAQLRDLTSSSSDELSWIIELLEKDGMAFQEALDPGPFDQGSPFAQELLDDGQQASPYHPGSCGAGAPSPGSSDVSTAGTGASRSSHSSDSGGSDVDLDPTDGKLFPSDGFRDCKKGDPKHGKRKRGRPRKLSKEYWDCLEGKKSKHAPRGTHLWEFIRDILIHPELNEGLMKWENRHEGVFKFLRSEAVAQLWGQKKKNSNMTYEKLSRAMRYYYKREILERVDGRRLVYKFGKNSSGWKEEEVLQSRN
How it was run: as §1

CRX = CRX (Homo sapiens, UniProt O43186 1-299); details: protein: recombinant; tags: N-terminal GST; dsDNA, one strand shown
How it was run: as §1

ETV1 = ETV1 (Homo sapiens, UniProt P50549 1-477); details: protein: recombinant; tags: N-terminal GST; dsDNA, one strand shown
How it was run: as §1

Chain of SPIB (Q01892 whole entry): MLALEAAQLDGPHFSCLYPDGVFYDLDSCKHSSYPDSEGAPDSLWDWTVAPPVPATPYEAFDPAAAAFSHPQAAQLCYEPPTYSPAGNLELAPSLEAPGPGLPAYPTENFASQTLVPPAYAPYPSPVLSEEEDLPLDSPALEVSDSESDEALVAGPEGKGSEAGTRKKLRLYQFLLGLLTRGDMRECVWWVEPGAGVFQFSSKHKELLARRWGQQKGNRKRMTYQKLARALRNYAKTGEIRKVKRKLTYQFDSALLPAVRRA
Chain of ETV5 (P41161 whole entry): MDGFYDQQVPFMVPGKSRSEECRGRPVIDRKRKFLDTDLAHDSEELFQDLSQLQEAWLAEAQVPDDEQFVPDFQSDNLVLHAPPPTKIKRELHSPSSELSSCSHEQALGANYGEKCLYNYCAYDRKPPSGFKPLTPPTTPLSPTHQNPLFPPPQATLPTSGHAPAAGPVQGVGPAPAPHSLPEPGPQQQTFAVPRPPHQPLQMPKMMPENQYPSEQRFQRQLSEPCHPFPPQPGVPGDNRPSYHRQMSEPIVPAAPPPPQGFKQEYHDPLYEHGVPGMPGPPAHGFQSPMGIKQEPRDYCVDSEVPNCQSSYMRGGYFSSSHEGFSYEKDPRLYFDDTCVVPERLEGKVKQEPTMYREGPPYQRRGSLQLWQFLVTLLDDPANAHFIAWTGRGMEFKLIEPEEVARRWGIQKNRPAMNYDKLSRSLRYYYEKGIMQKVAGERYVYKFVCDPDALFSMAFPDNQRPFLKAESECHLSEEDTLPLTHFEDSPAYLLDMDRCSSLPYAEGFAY
Chain of HSF1 (Q00613 whole entry): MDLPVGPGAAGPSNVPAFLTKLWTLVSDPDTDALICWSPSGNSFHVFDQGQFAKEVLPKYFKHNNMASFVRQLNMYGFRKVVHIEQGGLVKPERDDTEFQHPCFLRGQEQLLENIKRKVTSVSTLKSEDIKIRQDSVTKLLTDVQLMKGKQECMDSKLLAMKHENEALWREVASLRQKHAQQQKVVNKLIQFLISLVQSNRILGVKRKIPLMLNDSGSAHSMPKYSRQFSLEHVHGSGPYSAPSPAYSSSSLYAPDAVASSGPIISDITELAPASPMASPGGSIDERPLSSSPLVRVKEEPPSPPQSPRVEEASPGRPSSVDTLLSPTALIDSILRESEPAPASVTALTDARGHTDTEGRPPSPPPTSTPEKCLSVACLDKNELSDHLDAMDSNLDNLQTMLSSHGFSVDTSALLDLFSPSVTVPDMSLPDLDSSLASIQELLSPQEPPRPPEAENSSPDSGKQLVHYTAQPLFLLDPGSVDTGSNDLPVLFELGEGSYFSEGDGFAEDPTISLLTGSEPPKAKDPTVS
Chain of ELF1 (P32519 whole entry): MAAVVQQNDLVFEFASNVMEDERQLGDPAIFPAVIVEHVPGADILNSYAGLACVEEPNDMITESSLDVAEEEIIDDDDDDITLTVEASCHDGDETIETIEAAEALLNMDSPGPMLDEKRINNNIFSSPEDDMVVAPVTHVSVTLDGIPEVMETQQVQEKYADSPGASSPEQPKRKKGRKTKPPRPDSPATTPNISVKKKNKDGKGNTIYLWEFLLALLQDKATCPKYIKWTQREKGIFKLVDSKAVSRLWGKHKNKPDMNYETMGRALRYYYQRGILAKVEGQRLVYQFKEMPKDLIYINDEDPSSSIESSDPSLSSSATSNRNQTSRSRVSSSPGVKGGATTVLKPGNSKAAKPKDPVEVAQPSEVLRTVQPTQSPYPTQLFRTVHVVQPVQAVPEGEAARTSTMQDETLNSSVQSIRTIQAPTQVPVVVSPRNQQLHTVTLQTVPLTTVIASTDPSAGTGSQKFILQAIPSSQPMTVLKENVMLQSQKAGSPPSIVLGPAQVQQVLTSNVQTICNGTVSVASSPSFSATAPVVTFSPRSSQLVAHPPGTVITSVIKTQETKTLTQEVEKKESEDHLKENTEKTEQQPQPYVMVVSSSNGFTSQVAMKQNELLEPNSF
Chain of ELF4 (Q99607 whole entry): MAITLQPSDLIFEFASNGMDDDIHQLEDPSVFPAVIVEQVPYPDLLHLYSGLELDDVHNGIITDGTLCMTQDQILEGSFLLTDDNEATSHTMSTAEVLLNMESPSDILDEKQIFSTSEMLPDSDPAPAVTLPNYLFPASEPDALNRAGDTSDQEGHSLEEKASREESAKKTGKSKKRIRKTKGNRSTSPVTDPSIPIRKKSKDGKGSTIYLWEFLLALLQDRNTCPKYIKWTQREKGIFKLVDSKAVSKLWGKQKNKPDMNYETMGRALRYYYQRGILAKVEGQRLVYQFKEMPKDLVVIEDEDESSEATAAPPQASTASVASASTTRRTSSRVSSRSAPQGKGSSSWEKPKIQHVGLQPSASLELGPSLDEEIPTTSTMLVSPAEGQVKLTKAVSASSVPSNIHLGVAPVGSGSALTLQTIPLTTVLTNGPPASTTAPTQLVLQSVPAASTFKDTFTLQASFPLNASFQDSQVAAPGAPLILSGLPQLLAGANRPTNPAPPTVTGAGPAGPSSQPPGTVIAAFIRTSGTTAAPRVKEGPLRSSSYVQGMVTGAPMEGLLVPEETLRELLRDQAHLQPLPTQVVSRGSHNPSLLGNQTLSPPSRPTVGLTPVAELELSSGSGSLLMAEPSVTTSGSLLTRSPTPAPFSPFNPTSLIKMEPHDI
Chain of ETV1 (P50549 whole entry): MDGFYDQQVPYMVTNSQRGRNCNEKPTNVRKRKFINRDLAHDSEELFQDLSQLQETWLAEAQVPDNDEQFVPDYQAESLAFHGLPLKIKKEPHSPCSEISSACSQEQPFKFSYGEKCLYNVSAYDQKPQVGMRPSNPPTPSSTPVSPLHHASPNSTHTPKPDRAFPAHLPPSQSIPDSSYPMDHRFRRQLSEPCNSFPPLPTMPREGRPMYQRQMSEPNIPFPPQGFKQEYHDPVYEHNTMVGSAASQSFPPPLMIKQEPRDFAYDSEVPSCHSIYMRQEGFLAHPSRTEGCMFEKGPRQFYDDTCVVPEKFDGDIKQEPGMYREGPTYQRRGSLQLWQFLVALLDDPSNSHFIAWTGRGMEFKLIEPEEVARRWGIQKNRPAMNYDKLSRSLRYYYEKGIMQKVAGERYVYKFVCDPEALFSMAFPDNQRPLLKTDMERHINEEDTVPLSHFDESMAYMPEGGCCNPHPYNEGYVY
Chain of CRX (O43186 whole entry): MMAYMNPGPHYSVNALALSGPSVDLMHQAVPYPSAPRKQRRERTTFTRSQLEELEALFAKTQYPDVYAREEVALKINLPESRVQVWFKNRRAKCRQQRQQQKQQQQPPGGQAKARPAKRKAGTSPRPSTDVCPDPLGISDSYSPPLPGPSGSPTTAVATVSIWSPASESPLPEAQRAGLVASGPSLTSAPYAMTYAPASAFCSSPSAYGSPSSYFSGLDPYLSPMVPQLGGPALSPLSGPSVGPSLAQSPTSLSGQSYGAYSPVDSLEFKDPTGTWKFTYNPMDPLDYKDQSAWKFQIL

In the case of ACCTTC, the binding signal (FLI1) is reported as 1.8 fold enrichment (6-mer frequency, TF over GST control), the binding signal (ELK1) is reported as 1.94 fold enrichment (6-mer frequency, TF over GST control) and the binding signal (GABPA) is reported as 1.79 fold enrichment (6-mer frequency, TF over GST control). The binding signal (ERG) was 2.03 fold enrichment (6-mer frequency, TF over GST control), the binding signal (ELF1) was 1.92 fold enrichment (6-mer frequency, TF over GST control) and the binding signal (EHF) was 2.02 fold enrichment (6-mer frequency, TF over GST control). For the same sequence, the binding signal (SPI1) was 1.75 fold enrichment (6-mer frequency, TF over GST control), the binding signal (SPIB) was 1.95 fold enrichment (6-mer frequency, TF over GST control) and the binding signal (ELK3) was 1.8 fold enrichment (6-mer frequency, TF over GST control). For the same sequence, the binding signal (FEV) was 1.97 fold enrichment (6-mer frequency, TF over GST control), the binding signal (ETV5) was 1.96 fold enrichment (6-mer frequency, TF over GST control) and the binding signal (HSF1) was 2.87 fold enrichment (6-mer frequency, TF over GST control). For the same sequence, the binding signal (SPIC) was 1.66 fold enrichment (6-mer frequency, TF over GST control), the binding signal (ELF4) was 2.06 fold enrichment (6-mer frequency, TF over GST control) and the binding signal (ELK4) was 2.06 fold enrichment (6-mer frequency, TF over GST control). For the same sequence, the binding signal (ETV2) was 1.71 fold enrichment (6-mer frequency, TF over GST control), the binding signal (ELF3) was 1.95 fold enrichment (6-mer frequency, TF over GST control) and the binding signal (CRX) was 1.88 fold enrichment (6-mer frequency, TF over GST control). The binding signal (ETV1) was 1.98 fold enrichment (6-mer frequency, TF over GST control).
